Compound activity from PubChem.
D1 antagonist – blocks dopamine activation of the human D1 receptor | 360,000 tested, 3.2% active | HEK293 TREx D1 cells, calcium flux, dopamine EC80; stronger effect = lower value | activity change, negative = inhibition, % at 10 µM | P21728; in the data active means activity change below about -30%
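Tetracycline-induced HEK293 Trex D1 cells, force-coupled to calcium, dye-loaded; compounds added and read 180 s, then EC80 dopamine added and calcium flux tracked kinetically another 180 s.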
D1 PAM – human D1 dopamine receptor positive modulation | HEK293 TREx D1 cells, calcium flux, dopamine EC20 potentiation | potentiation, % at 10 µM | 360,000 tested, 0.036% active; in the data active means potentiation above about 30%
D1 ag – human D1 receptor agonism; P21728; HEK293 T-REx D1 cells, calcium flux, agonist mode; activation, % at 2 µM; 360,000 tested, 1% active; AID 504660; in the data active means activation above about 30%
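Agonism was scored from calcium flux recorded over 180 s (1 read/s) after pintool compound addition, following a 10-cycle baseline. Cells were inducible force-coupled HEK293 TREx D1, plated overnight at 30 C and loaded with no-wash calcium dye.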
D3 ag – agonists of human D3 dopamine receptor | P35462 | D3R DiscoveRx beta-arrestin cells, luminescence, 90 min | max activation, % | 410,000 tested, 0.58% active | AID 652048; in the data active means max activation above about 30%
Target sequence (P35462 whole entry, looked up): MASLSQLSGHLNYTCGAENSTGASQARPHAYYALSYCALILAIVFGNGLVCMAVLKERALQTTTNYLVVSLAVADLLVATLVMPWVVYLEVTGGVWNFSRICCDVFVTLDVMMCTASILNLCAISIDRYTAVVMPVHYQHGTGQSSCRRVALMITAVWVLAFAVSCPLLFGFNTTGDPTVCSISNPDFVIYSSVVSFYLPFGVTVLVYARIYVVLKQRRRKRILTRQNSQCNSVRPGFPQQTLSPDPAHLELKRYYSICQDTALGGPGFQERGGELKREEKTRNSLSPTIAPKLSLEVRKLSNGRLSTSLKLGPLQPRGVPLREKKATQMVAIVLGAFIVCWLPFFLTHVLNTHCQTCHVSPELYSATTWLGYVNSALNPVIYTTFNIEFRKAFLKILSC
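Agonist-mode cell screen: cells plated at 1500/well and incubated overnight at 37 °C, then exposed to library compounds for 90 min at 37 °C. Detection reagent was added for 30–60 min at room temperature, and luminescence was read.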
DRD3 antagonist – antagonists of human D3 dopamine receptor; D3R cells, DiscoveRx beta-arrestin luminescence, antagonist mode; stronger effect = lower value; max response, negative = inhibition, %; 360,000 tested, 2.5% active; AID 652054; in the data active means max response below about -50%
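Cells expressing the human receptor were seeded at 1500 cells/well, incubated overnight at 37 degrees C in 5% CO2, then exposed to library compounds with dopamine controls for 90 minutes at 37 degrees C before luminescent detection.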
Hits are given with their value; n = inactive; u = inconclusive; x = no result given; ! = repeats disagree. This is a sample that favours compounds with a hit; in the whole collection about 6% have one here.

SMILES | D1 antagonist | D1 PAM | D1 ag | D3 ag | DRD3 antagonist
COc1cc2c(cc1OC)CN(Cc1cc(=O)oc3cc(C)c(C)cc13)CC2 | n | n | n | 42 | n
Cc1ccc(-c2nc(N)c3c(-c4ccc(C)cc4)nn(C(C)(C)C)c3n2)cc1 | -46 | n | n | n | n
Cc1ccc2c(CN3CCC(C)CC3)cc(=O)oc2c1 | n | n | n | n | -61
Cc1cc(C)c(NC(=O)COC(=O)C2=COCCO2)c(C)c1 | x | x | x | n | n
Cc1cc(C)c(S(=O)(=O)Oc2ccccc2[N+](=O)[O-])c(C)c1 | x | x | x | n | n
COC(=O)Cn1c(=O)c2cccn2c2ccc(F)cc21 | n | n | n | n | x
CC(=O)c1cccc(N=Nc2c(-c3ccccc3)[nH]n(-c3ccccc3)c2=O)c1 | -31 | n | n | n | n
Oc1ccccc1-c1cc(-c2ccc(F)cc2)n[nH]1 | n | n | n | n | n
NC(=O)c1ccsc1NC(=O)CN1C(=O)NC2(CCCCC2)C1=O | n | n | n | n | n
CCn1nnnc1SCC(=O)NCc1ccco1 | n | n | n | n | n
O=C(CCCSc1nc2ccccc2[nH]1)Nc1nnc(C2CC2)s1 | -36 | n | n | n | n
CCOC(=O)c1ccc(N2C(=O)c3[nH]nc(-c4ccccc4)c3C2c2ccc(CC)cc2)cc1 (centres undefined) | n | n | n | n | x
CN(CC(=O)Nc1ccc(N2CCOCC2)cc1)C(=O)c1cccc(Cl)c1Cl | -36 | n | n | n | n
COc1cccc(C2=CC(c3ccccc3F)n3ncc(C(=O)Nc4ccc(F)cc4)c3N2)c1 (centres undefined) | n | n | n | n | x
O=C(NCCc1ccccc1)c1ccc(CSc2nc3ccncc3n2Cc2cccc(F)c2)cc1 | -35 | n | 59 | n | x
N#Cc1c(NC(=O)c2ccccc2)sc2c1CCCCC2 | n | n | n | n | n
Cc1ccc(CNC(=O)CSc2c(C(C)C)cnc3c2c(=O)n(C)c(=O)n3C)cc1 | n | n | n | n | x
COC(=O)c1ccc(C23CC4(C2)[C@H](CN(C)[C@@H]4c2ccccc2)C3c2ccc(C(F)(F)F)cc2)cc1 (some centres undefined) | -52 | n | n | n | n
CCCCn1nnnc1SCC(=O)N1CCN(C(=O)c2ccco2)CC1 | n | n | n | n | n
COc1ccc(OCc2nc(C#N)c(NCc3ccccc3Cl)o2)cc1 | n | n | n | n | x
COc1ccc(N=Cc2sc(O)c3ccccc23)cc1 | -82 | n | 544 | n | u
Cc1cc(N2CCN(c3cccc(C)c3C)CC2)n2cnnc2n1 | n | n | n | n | x
Cc1cc2oc(C(=O)N(Cc3ccc(N(C)C)cc3)Cc3ccco3)c(C)c2cc1Cl | n | n | n | n | x
CCOc1ccccc1CN1CCN(Cc2[nH]c3ccccc3c2C)CC1CCO (centres undefined) | n | n | 56 | n | -53
O=C(Oc1cccc(Nc2ncnc3ccccc23)c1)c1ccccc1Cl | n | n | n | 40 | n
SMILES | D1 antagonist | D1 PAM | D1 ag | D3 ag | DRD3 antagonist
Cc1nn(-c2ccccn2)c2c1C(c1ccsc1)C1=C(CCCC1=O)N2 (centres undefined) | -86.1 | n | n | n | n
COc1ccc(OCc2cc(C(=O)N(C)CCC3CCOCC3)no2)c(Cl)c1 | -41 | n | n | n | n
OC(CN1CCCCC1)c1cc(-c2ccccc2)on1 (centres undefined) | x | x | x | n | x
O=C(O)CCCCCNC(=O)CCn1nnc2ccccc2c1=O | n | n | n | n | -52
CC(=O)N1CCc2cc(CNC(=O)Nc3ccc(Br)c(C)c3)ccc21 | n | n | n | n | x
CS(=O)(=O)N1Cc2ccccc2CC1C(=O)O (centres undefined) | -43 | n | n | n | n
CC1CCC(NC(=O)c2ccc3c(c2)N(Cc2ccccc2F)C(=O)c2ccccc2S3=O)CC1 (centres undefined) | n | n | n | n | x
CCN1CCN(CCn2c(=S)[nH]c3ccccc3c2=O)CC1 | n | n | n | n | -61.7
CCOC(=O)Cc1csc(NC(=O)c2cc(C)c(C)s2)n1 | -34.7 | n | n | n | n
CC1CN(CCOCCSc2ccccc2)CC(C)O1 (centres undefined) | n | n | n | n | -67
CCN1CCN(C(=O)c2ccccc2N(Cc2ccccc2)S(C)(=O)=O)CC1 | n | n | n | n | n
Cc1c(-c2ccc(O)cc2)n(Cc2ccc(OCCN3CCCCCC3)cc2)c2ccc(O)cc12 | x | x | x | n | x
Clc1cccc(OCCOCCN2CCNCC2)c1Cl | x | x | x | n | u
CNCc1ccccc1OCC(=O)Nc1ccccc1 | n | n | n | n | -52
Cc1noc(-c2ccc(N3CCCCC3)c([N+](=O)[O-])c2)n1 | n | n | n | n | x
CCN1CCN(Cc2ccc(NC(=O)c3cc(NC(=O)c4cc5cccc(OC)c5o4)cc(OC)c3)cc2C(F)(F)F)CC1 | n | n | n | n | -58
Cn1c(CN2CCCCC2)nc2cc(NS(=O)(=O)c3ccc(Cl)cc3)ccc21 | n | n | 51.5 | n | -64.8
Cc1oc2ccc(O)c(CN3CCN(C)CC3)c2c1C(=O)Nc1cccc(C(F)(F)F)c1 | -46.3 | n | 62.2 | n | x
COc1ccc(OCCCn2c(=O)oc3ccc(C)cc32)cc1 | -32.2 | n | 73.2 | n | x
COc1cc(NC(=O)c2noc3c2CCc2ccccc2-3)cc(OC)c1OC | n | n | n | n | x
COC(=O)c1cc(=O)n(-c2ccccc2)c(=Nc2ccccc2)s1 | n | n | n | n | -61
CCCCN(C(=O)c1oc2ccc(OCC)cc2c1C)c1c(N)n(CC(C)C)c(=O)[nH]c1=O | -31.6 | n | n | n | n
COc1ccc(C2C(C(N)=O)=C(C)Nc3nc(SCc4ccccc4Cl)nn32)cc1OC (centres undefined) | n | n | n | n | x
COc1ccc(NC(=O)Nc2ccc([N+](=O)[O-])cc2)cn1 | -52 | n | 35 | n | u
Cc1ccc(N=C(NOCc2ccc(Cl)cc2Cl)c2nonc2N)c(C)c1 | n | n | n | n | n
SMILES | D1 antagonist | D1 PAM | D1 ag | D3 ag | DRD3 antagonist
O=C(c1ccc2c(c1)N(Cc1cccc(Cl)c1)C(=O)c1ccccc1S2(=O)=O)N1CCc2ccccc21 | n | n | n | n | x
Cc1c(O)ccc(-c2[nH]ncc2-c2nc3ccccc3s2)c1O | -43.0 | n | n | n | n
O=C(NCc1ccccc1Cl)c1ccc(NC(=O)N2CCSc3ncccc32)cc1 | n | n | n | n | x
Cn1c(=O)oc2cc(S(=O)(=O)Nc3ccc(Cl)cc3)ccc21 | n | n | n | n | n
CCCc1cc(C(=O)N2CCCC(N3CCN(c4ccccc4C)CC3)C2)n(C)n1 (centres undefined) | n | n | n | n | n
COc1ccc(CNC(=O)Cc2c(C)c3cc4c(C)coc4cc3oc2=O)cc1 | n | n | n | n | x
CCCN1C(=O)C(O)(CC(=O)c2ccc(OC)c(OC)c2)c2ccccc21 (centres undefined) | n | n | n | n | x
